# Hit rate of the full screen: of about 340,000 compounds, about 5,100 (1.5%) were called active.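 The calls were made as follows: active = mean Tm shift, scaled 0 neutral to 100 positive control, at about 1.3% or above, every replicate too (limit read from the data); inconclusive = no clear call, values can overlap the other calls; inactive = the rest.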 Many of the other results were omitted from the sample, so actives are more common in it than they were.
# Target: Fibroblast growth factor 22 (Homo sapiens) (UniProt Q9HCT0)
# Test: binders of human FGF22 protein, primary screen, FGF22 synaptogenesis inhibitor project, biophysical, thermal shift, single point (AID 651658)
# Details: recombinant FGF22 thermal shift, SYPRO orange fluorescence; at 9.99 µM; active compounds read high; percent of sucrose octasulfate shift, DMSO zero
# Chain of Fibroblast growth factor 22 (Homo sapiens) (Q9HCT0 whole entry, looked up): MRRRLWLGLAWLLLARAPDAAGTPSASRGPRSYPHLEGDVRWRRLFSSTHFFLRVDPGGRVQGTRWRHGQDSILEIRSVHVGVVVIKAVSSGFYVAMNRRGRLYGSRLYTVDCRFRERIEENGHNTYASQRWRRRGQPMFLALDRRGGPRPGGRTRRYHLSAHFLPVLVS
row,SMILES,"activity (Tm shift, normalised)"
1,CC(=O)N1[C@@H](CO)[C@@H](c2ccccc2)[C@@H]1CN(C)C(=O)CN1CCOCC1,0.044% (inactive)
2,COc1ccc(CN(C)Cc2nc3cc(OC)c(OC)cc3c(=O)[nH]2)c(OC)c1,43.6% (active)
3,CCCC(=O)Nc1ccc2c(c1)OC[C@H](C)N(Cc1ccc(F)cc1)C[C@H](C)[C@H](OC)CN(C)C2=O,-0.11% (inactive)
4,CN1C(=O)c2cccc3c(N)ccc(c23)C1=O,28.3% (active)
5,COC(=O)c1cc(OCC(=O)NC2CCCc3ccccc32)cc(C(=O)OC)c1 (stereo not given),0.172% (inactive)
6,Cc1noc(C)c1S(=O)(=O)N(C)C[C@@H]1Oc2ccc(NC(=O)Cn3cnnn3)cc2CC(=O)N([C@@H](C)CO)C[C@@H]1C,-0.13% (inactive)
7,C/C(CC(=O)Nc1cccc(F)c1)=N\NC(=O)C(=O)NC1CCCCC1,43.7% (active)
8,COc1ccc(-c2cc(C(=O)NC(Cc3c[nH]c4ccccc34)C(=O)O)c(C)o2)cc1OC (stereo not given),1.25% (inactive)
9,O=C(N[C@@H]1C=C[C@H](CC(=O)N2CCCCC2)O[C@H]1CO)c1cccc(F)c1,2.12% (active)
10,CC(C)NC(=O)Nc1ccc2c(c1)C(=O)N([C@H](C)CO)C[C@@H](C)[C@@H](CN(C)Cc1ccncc1)O2,0.001% (inactive)
11,CN(CCc1ccccc1)C(=O)c1cccc(NC(=O)Cc2ccc([N+](=O)[O-])cc2)c1,-0.076% (inactive)
12,Cc1ccc(S(=O)(=O)c2nc(-c3cccs3)oc2NCc2cccnc2)cc1,0.137% (inactive)
13,Cc1ccc(NC(=O)CCC(=O)c2ccc(Br)cc2)cc1,0.05% (inactive)
14,O=C(Nc1ccc(F)cc1)N1CCCCN2[C@H](CO)[C@H](c3ccc(-c4ccncc4)cc3)[C@@H]2C1,-0.055% (inactive)
15,CCC(=O)N1CC2(C1)[C@H](c1ccc(-c3ccc(C)cc3)cc1)[C@H](CO)N2S(C)(=O)=O,-0.095% (inactive)
16,O=S(=O)(c1ccccc1)c1nc(-c2ccccc2F)oc1NCc1cccnc1,44.2% (active)
17,OCCN1CCN(C(=S)c2ccc(-c3ccccc3)cc2)CC1,-0.171% (inactive)
18,O=S(=O)(c1cccs1)N1CCCc2nc(-c3ccc(Br)cc3)ccc21,0.061% (inactive)
19,O=C(/C=C/c1ccc2c(c1)OCCO2)c1ccc(O)cc1,2.05% (active)
20,COc1ccc(CN(C)C[C@@H]2OCCCC[C@@H](C)Oc3ccc(NS(=O)(=O)c4ccc(F)cc4)cc3C(=O)N([C@@H](C)CO)C[C@H]2C)cc1,-0.218% (inactive)
21,Cc1ccccc1NC(=O)Cc1nc(COC(=O)CNC(=O)c2ccc(Cl)cc2Cl)cs1,0.003% (inactive)
22,Cn1c(=O)n(C)c2cc(S(=O)(=O)Nc3ccc(F)cc3)ccc21,-0.198% (inactive)
23,Cn1c2c(c(=O)n(C)c1=O)C(c1cccc(F)c1)C(C#N)=C(N)O2 (stereo not given),-0.167% (inactive)
24,O=C(CNC1CCCCC1)NCC1(c2ccccc2)CCCC1,43% (active)
25,O=C(COC(=O)c1ccc(O)cc1O)NNC(=O)c1cccs1,0.153% (inactive)

row,SMILES,"activity (Tm shift, normalised)"
1,Cc1nn(Cc2ccccc2)c(C)c1C(=O)NCCN1C(=O)S/C(=C\c2ccc(F)cc2)C1=O,0.11% (inactive)
2,C[C@@H]1CN([C@H](C)CO)C(=O)c2cccc(NC(=O)c3nc4ccccc4s3)c2O[C@@H]1CN(C)C,0.121% (inactive)
3,N#C[C@@H]1[C@@H](c2ccccc2)[C@@H](CO)N1C(=O)c1cc(Cl)cc(Cl)c1,-0.146% (inactive)
4,Cc1cc(C)cc(NC(=O)CCN2C(=O)c3ccccc3C2=O)c1,0.073% (inactive)
5,CCC1C(=O)NCCN1C(=O)c1ccc2nc(Cc3ccc(OC)cc3)oc2c1 (stereo not given),0.064% (inactive)
6,CC(=O)N1[C@@H](CO)[C@H](c2ccccc2)[C@@H]1CN(C)C(=O)CN1CCOCC1,0.01% (inactive)
7,CCN(CC)N=Nc1cccc(NC(C)=O)c1,0.992% (inactive)
8,CO[C@H]1CN(C)C(=O)c2cc(NC(=O)Nc3ccccc3F)ccc2OC[C@H](C)N(C)C[C@H]1C,-0.052% (inactive)
9,C[C@@H]1CN([C@@H](C)CO)S(=O)(=O)c2ccc(-c3ccc(C#N)cc3)cc2O[C@H]1CN(C)Cc1ccccn1,-0.176% (inactive)
10,COCC(=O)Nc1ccc2c(c1)C(=O)N(C)[C@@H]1CC[C@H](CC(=O)NCC3CC3)O[C@H]1CO2,0.038% (inactive)
11,C[C@@H]1CN([C@H](C)CO)C(=O)c2c(c3ccccc3n2C)-c2ccccc2CO[C@H]1CN(C)Cc1ccc(F)cc1,0.453% (inactive)
12,O=C(CSc1ccccc1)Nc1ccc(C(=O)Nc2cccc(O)c2)cc1,42.3% (inactive)
13,Clc1cc(-c2ccc(/C=N/n3cnnc3)o2)ccc1Br,43.6% (active)
14,Cc1ccc(NC(=O)C(=O)NCc2ccc(/C=N/NC(=O)c3c(C)nc4cc(C)ccn34)o2)cc1,2.68% (active)
15,Cc1ccccc1NC(=S)NNC(=O)c1cccc(Br)c1,43.6% (active)
16,COc1ccc(NC(=O)Nc2ccc3c(c2)[C@H]2C[C@H](CC(=O)NC4CCCCC4)O[C@H](CO)[C@H]2O3)cc1,0.101% (inactive)
17,Cn1cc(Cl)c(C(=O)NNC(=S)Nc2cccc(Cl)c2)n1,44.2% (active)
18,C/C=C/c1ccc(OCC(O)CN2CCCCCCC2)c(OC)c1 (stereo not given),0.015% (inactive)
19,CCOc1ccc(NC(=O)COc2ccc(C(=O)NC3CCCc4ccccc43)cc2OC)cc1 (stereo not given),0.171% (inactive)
20,O=C(C[C@@H]1C[C@H]2c3cc(NC(=O)NC4CCCC4)ccc3O[C@H]2[C@@H](CO)O1)NC1CCCCC1,-0.272% (inactive)
21,O=C(CN1C(=O)S/C(=C\c2ccccc2Cl)C1=O)NC1C=CS(=O)(=O)C1 (stereo not given),43.2% (active)
22,CN1CCN(C(=O)C[C@H]2CC[C@H]3[C@@H](COC[C@H](O)CN3C(=O)c3ccc(F)cc3)O2)CC1,0.268% (inactive)
23,CC(C)NC(=O)N(C)C[C@H]1Oc2ccc(NC(=O)CCCCCC(=O)Nc3ccccc3N)cc2C(=O)N([C@@H](C)CO)C[C@@H]1C,-0.213% (inactive)
24,O=C(NCC(F)(F)F)[C@H]1[C@H](CO)[C@H]2Cn3c(ccc(-c4ccncc4)c3=O)[C@H]2N1Cc1ccncc1,-0.221% (inactive)
25,CO[C@@H]1CN(C)C(=O)c2cc(NS(C)(=O)=O)ccc2OC[C@@H](C)N(C(=O)C2CCC2)C[C@@H]1C,-0.13% (inactive)

# Source: PubChem BioAssay AID651658 (Broad Institute, 2012)
